This passage reports growth results from PubChem BioAssay (NCI).

This is part of a sample that, as a whole, favours compounds with a hit. Of some 83,000 tested, about 20% had one in any assay.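 Interpretation: 100, growth as untreated; towards 0, rising growth inhibition; 0, no net growth; 0 to -100, cell death. Compounds scoring below 10 were considered active.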 Activity calls are given as the source filed them.

This experiment deals with MDA-MB-468 breast. Description: NCI-60 one-dose screen, 48 h (100 = growth as untreated, 0 = no growth, -100 = all killed). The note with it: 10 µM unless noted.
`Oc1ccc(Cl)cc1/C=N\NC(=S)N/N=C/c1cc(Cl)ccc1O`: the growth was 1.29% (active).
As for `CC/C=C\C[C@H](O)C/C=C1/C(=O)C=C[C@@H]1C/C=C\CCCC(=O)NC`, the growth was -47.4% (active).
For `O=c1ccn(C2CCCO2)c(=O)[nH]1` (centres undefined) the value was 104% (inactive).
As to `CC(C)=CCC[C@](C)(O)[C@H]1CC[C@]2(C)[C@@H]1CC[C@@H]1[C@@]3(C)C/C(=C/c4ccc(Br)cc4)C(=O)C(C)(C)[C@@H]3CC[C@]12C`, the growth is 83.7% (inactive).
Take `COc1cc(OC)c(NC(=O)C(Sc2nc(C)cc(C)c2C#N)c2ccccc2)cc1Cl` (centres undefined): the growth is 93.6% (inactive).
Turning to `N=S(c1ccccc1[N+](=O)[O-])c1ccccc1[N+](=O)[O-]`, the growth is 15.1% (inactive).
In the case of `CCCCCCCCCCCCCCNc1nc(CO)ncc1-c1ccc(C(F)(F)F)cc1`, the growth is 98.1% (inactive).
For `O=C1Nc2ccccc2C12CC(c1ccc(Cl)cc1)=NN2` (centres undefined) the value was 110% (inactive); for `CCOC(=O)C(O)C(O)C(=O)OCC` (centres undefined), 102% (inactive).
Consider `O=C1NC(=O)C2(CCc3ccccc32)N1` (centres undefined), for which the growth is 106% (inactive).
For `O=[N+]([O-])c1cc(Cl)c2[nH]c3c(Cl)cc([N+](=O)[O-])cc3c2c1` the value was -17.9% (active); for `COc1cccc(NC(=O)Nc2ccc(Oc3ncnc4[nH]c(C)c(C)c34)cc2)c1`, 125% (inactive); for `CCCCS(=O)(=O)c1cc(Nc2ccc(O)c3c2C(=O)c2ccccc2C3=O)ccc1C`, 76.4% (inactive).
Regarding `COc1cc(C2=N/C(=C\c3cc4ccccc4nc3Oc3ccccc3)C(=O)N2C(=N)N)cc(OC)c1OC`, the growth is 67.9% (inactive).
On to `Cc1[nH]c(C(=O)Nc2ccccc2OCc2cccc(C(=O)NCCN)c2)c(Cl)c1Cl`, for which the growth was 10.7% (inactive).
Turning to `CCN1C2CCC1/C(=C\c1ccccc1)C(=O)/C2=C/c1ccccc1`, the growth is 16.1% (inactive).
For `CNC1CCc2c(sc(NC(=O)c3ccc(C(C)(C)C)cc3)c2C(N)=O)C1` (centres undefined), the growth was -37.2% (active).
Consider `CCCCc1ccc(NS(=O)(=O)c2cc3c4c(c2)CCN4C(=O)CC3)cc1`, for which the growth was -25.9% (active).
`C=CC[C@]1(O)CC[C@H]2[C@@H]3CCc4cc(O)ccc4[C@H]3CC[C@@]21C`: the growth is 87.4% (inactive).
`COC(=O)[C@]12CC[C@@H](C)[C@H](C)[C@@H]1C1=CC(=O)[C@@H]3[C@@]4(C)C[C@@H](OC(C)=O)[C@H](OC(C)=O)[C@@](C)(COC(C)=O)[C@@H]4C(=O)C[C@@]3(C)[C@]1(C)CC2`: the growth is 35.3% (inactive).
To `CN1CCN(CCCN2c3ccccc3Sc3ccc(C(F)(F)F)cc32)CC1` belongs -2.21% (active); to `CN1CCC(CNc2ccc3ncc(-c4cccc(OC(F)(F)F)c4)n3n2)CC1`, -84.8% (active).
With `COc1cc(C2C3=C(COC3=O)N(CCO)c3cc4c(cc32)OCO4)cc(OC)c1O` (centres undefined), the growth was -35.5% (active).
For `C=C1CCC2C3(C)COC(c4ccc(N(C)C)cc4)OC3CCC2(C)C1C/C=C1/C(=O)OCC1O` (centres undefined) the value was 22.2% (inactive).
